The list is not random: actives were taken first. Their share in the collection is about 2.4%.
Pol iota inh: qHTS for Inhibitors of Polymerase Iota; DNA polymerase iota (Homo sapiens), Q9UNA4; Pol iota fluorescent replication assay, 10 min; Potency, µM (highest dose often 115 µM), for inactives: top-dose activity, negative = inhibition, usual class: inhibitors; 390,000 tested, 1% active; AID 588590, 2011; further: potency means the concentration at half of the fitted maximal effect
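Fluorescent replication assay read twice, at 0 min and 10 min after adding 50 nM (final) substrate. Enzyme (10 nM) and compounds were first incubated 15 min at room temperature; enzyme-free buffer wells were negative controls.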
Pol eta inh-1: qHTS for Inhibitors of Polymerase Eta | recombinant Pol eta, fluorescent DNA replication assay | Potency, µM (doses to about 114 µM), for inactives: at the top dose activity change, negative = inhibition, hits mostly inhibitors | AID 588591, 2011 | DNA polymerase eta (Homo sapiens), Q9Y253 | 390,000 tested, 1.2% active; further: potency means the concentration at half of the fitted maximal effect; on the % scale 0 is the no-effect control and ±100 the full control effect
Target sequence (Q9Y253 whole entry, looked up): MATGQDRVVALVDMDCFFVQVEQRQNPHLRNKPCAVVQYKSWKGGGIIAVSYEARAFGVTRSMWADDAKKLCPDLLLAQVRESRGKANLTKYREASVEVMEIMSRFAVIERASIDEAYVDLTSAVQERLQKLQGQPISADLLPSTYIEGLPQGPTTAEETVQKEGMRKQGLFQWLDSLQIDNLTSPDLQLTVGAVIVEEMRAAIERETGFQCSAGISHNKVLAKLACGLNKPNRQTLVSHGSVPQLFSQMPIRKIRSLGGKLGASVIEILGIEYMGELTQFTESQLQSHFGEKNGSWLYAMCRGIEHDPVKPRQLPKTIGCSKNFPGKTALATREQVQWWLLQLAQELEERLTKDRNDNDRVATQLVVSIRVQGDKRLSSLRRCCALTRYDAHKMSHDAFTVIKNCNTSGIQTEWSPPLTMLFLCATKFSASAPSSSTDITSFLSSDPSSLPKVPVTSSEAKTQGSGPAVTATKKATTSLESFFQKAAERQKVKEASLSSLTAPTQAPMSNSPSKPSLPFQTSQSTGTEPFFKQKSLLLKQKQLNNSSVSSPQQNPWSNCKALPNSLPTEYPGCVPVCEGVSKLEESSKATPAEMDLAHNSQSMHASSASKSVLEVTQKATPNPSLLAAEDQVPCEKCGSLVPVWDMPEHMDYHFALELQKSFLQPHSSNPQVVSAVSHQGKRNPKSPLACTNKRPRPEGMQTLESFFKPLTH
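Fluorescent replication assay: 50 nM final substrate added after a 15 min room-temperature compound preincubation with 10 nM enzyme. Signal taken at 0 min and again at 10 min.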
FEN1 inh: qHTS Assay for the Inhibitors of Human Flap endonuclease 1 (FEN1). P39748. Potency, µM (titrated, usually from 114 µM), for the others: at the top dose activity change, negative = inhibition, hits mostly inhibitors. Recombinant FEN1 flap cleavage, fluorescence, 15 min. 390,000 tested, 0.35% active; further: potency means the concentration at half of the fitted maximal effect; on the % scale 0 is the no-effect control and ±100 the full control effect; nearly all actives have a fitted effect of over 65% in size
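With each library titrated from low to high concentration, compounds met 10 nM FEN1 for 15 min at room temperature before 50 nM substrate was added; readings at 0 and 15 min fed four-parameter Hill curve fits.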
POLK inh: qHTS for Inhibitors of Polymerase Kappa. DNA polymerase kappa (Homo sapiens), Q9UBT6. 400,000 tested, 0.53% active. AID 588579, 2011. purified Pol kappa, fluorescent DNA synthesis assay, 10 min. Potency, µM (highest dose often 107 µM), inactives show at the top dose activity, negative = inhibition, hits mostly inhibitors; further: potency means the concentration at half of the fitted maximal effect; on the % scale 0 is the no-effect control and ±100 the full control effect
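Kinetic fluorescence screen: compound preincubated 15 min RT with 10 nM enzyme; 50 nM substrate (final) initiates; reads at 0/10 min.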
WRN inhibitor: qHTS for Inhibitors of WRN Helicase | Bifunctional 3'-5' exonuclease/ATP-dependent helicase WRN (Homo sapiens), Q14191 | WRN helicase unwinding, fluorescent forked duplex, kinetic | Potency, µM (doses to about 114 µM), inactives show top-dose activity change, negative = inhibition, most hits filed as inhibitors | 360,000 tested, 0.46% active; further: potency means the concentration at half of the fitted maximal effect; on the % scale 0 is the no-effect control and ±100 the full control effect; nearly all actives have a fitted effect of over 55% in size
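Primary qHTS, 1536-well format. 20 nM WRN + compound, 15 min RT; start with 100 nM forked fluorophore/quencher duplex, 2 mM ATP (final); kinetic read ex 525/em 598 nm.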
Pol beta inh-1: qHTS Assay for Inhibitors of DNA Polymerase Beta | Pol beta primer extension/strand displacement, fluorescence kinetic | 340,000 tested, 1.3% active | P06746 | AID 485314, 2010 | Potency, µM (titrated, usually from 114 µM), inactives show at the top dose activity change, negative = inhibition, usual class: inhibitors; further: potency means the concentration at half of the fitted maximal effect; on the % scale 0 is the no-effect control and ±100 the full control effect
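Homogeneous kinetic assay of primer extension and strand displacement by 10 nM Pol beta, preincubated 15 min at room temperature with compound before 50 nM substrate (final) was added. Read at 0 and 10 min; four-parameter Hill fit.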
Pol beta inh-2: Inhibitors of DNA Polymerase Beta: Hit validation. Potency, µM, hits mostly inhibitors. 250 tested, 87% active. Pol beta primer extension/strand displacement, fluorescence kinetic. AID 540280, 2011. shares compounds with Pol beta inh-1; calls by dose curve; further: potency means the concentration at half of the fitted maximal effect
Klenow counter: Inhibitors of DNA Polymerase Beta: Hit Validation in Klenow Fragment Assay; 250 tested, under 10 active; shares compounds with Pol beta inh-1; activity change, negative = inhibition, % at 57.1 µM; Klenow exo- polymerase counter-screen, fluorescent DNA substrate
HIV RT counter: Inhibitors of DNA Polymerase Beta: Hit Validation in HIV-RT Assay. shares compounds with Pol beta inh-1. HIV-1 RT polymerase activity, counter-screen. activity % (negative = inhibition, positive = activation), % at 57.1 µM. 250 tested, under 10 active
POLB valid: Inhibitors of DNA Polymerase Beta: Hit Validation in Radiolabeled Extension Assay | shares compounds with Pol beta inh-1 | radiolabeled primer extension gel assay, phosphorimager | inhibition, % at 10 µM | 110 tested, 91% active;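 active means inhibition at 10 µM of 30% or more; inconclusive means no clear call, values can overlap the other calls; inactive means inhibition at 10 µM under 30%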
POLI cherry-pick: qHTS for Inhibitors of Polymerase Iota: Confirmatory Assay for Cherry-picked Compounds; Potency, µM, hits mostly inhibitors; shares compounds with POLK inh; Pol iota primer extension, TAMRA/BHQ fluorescence; 1,500 tested, 77% active; AID 720496, 2013; further: potency means the concentration at half of the fitted maximal effect
Pol eta inh-2: qHTS for Inhibitors of Polymerase Eta: Confirmatory Assay for Cherry-picked Compounds. shares compounds with Pol eta inh-1. Pol eta primer extension, TAMRA/BHQ fluorescence, 10 min. Potency, µM, most hits filed as inhibitors. 2,600 tested, 64% active. AID 720502, 2013; further: potency means the concentration at half of the fitted maximal effect
Active calls of the source: *; ? = inconclusive; . = no result shown; [ ] = remark or other dose. Unless noted, the call rests on the fitted dose curve; in most records, active means well fitted curve in the direction sought with a large enough effect; inconclusive means small, poorly fitted or top-dose-only effect, or another doubt; inactive means no such curve, though single readings can be large; an effect the other way counts as inactive or inconclusive.

SMILES	Pol iota inh	Pol eta inh-1	FEN1 inh	POLK inh	WRN inhibitor	Pol beta inh-1	Pol beta inh-2	Klenow counter	HIV RT counter	POLI cherry-pick	Pol eta inh-2	others
COc1ccc(C2C(C(=O)Nc3cccnc3)=C(C)Nc3nc(-c4ccc(OC)c(OC)c4)nn32)cc1 (centres undefined)	-16%	-8%	1%	5%	.	?	.	.	.	.	.
CSc1nc(SCC(=O)O)c2sc3nc(-c4ccccc4)c4c(c3c2n1)CCC4	?	?	?	?	?	2.5µM*	4*	?	-3	15*	67*
CC(C)Cn1c(N)c(C(=O)COC(=O)c2cc(-c3ccco3)nc3ccccc23)c(=O)n(C)c1=O	25µM*	18µM*	?	?	?	14µM*	11*	-7	-16	.	48*
CN(CC(=O)NC(=O)NCc1ccco1)Cc1nc2ccccc2c(=O)[nH]1	25µM*	?	-20%	?	?	20µM*	35*	-26	37	60*	?	POLB valid=83*
OB(O)c1ccc(Br)cc1	8%	.	-1%	-1%	.	.	.	.	.	.	.
CCOc1ccc(-n2c(SCC(=O)N3CCc4ccccc43)nnc2-c2c[nH]c3ccccc23)cc1	?	5.6µM*	2%	0%	-24%[11.6 µM]	1µM*	1.4*	-10	26	30*	76*
c1ccc(C(c2ccccc2)N2CC3(CCNCC3)C2)cc1	.	.	.	13%[60.1 µM]	.	.	.	.	.	.	.
CC(C)=CNNC(=O)c1ccc(O)cc1	1%	.	-4%	-13%	.	.	.	.	.	.	.
Cc1oc(-c2ccc(F)cc2)cc1-c1nn2c(-c3ccoc3C)nnc2s1	7.9µM*	7.9µM*	-11%	28µM*	?	3.5µM*	?	-6	3	?	76*
COc1ccc(NC(=O)Cn2ncc(Cl)c(Cl)c2=O)cc1S(=O)(=O)N1CCOCC1	20µM*	7.1µM*	-19%	45µM*	?	10µM*	32*	-6	?	67*	76*	POLB valid=98*
